For test [1], the target named is Cellular tumor antigen p53 (Homo sapiens) (UniProt P04637). Nature of the test: Primary qHTS for small molecule compounds that upregulate eGFP-tagged delta133p53alpha (in N-terminal) cells. (AID 2060322).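 Note: cells pre-induced with doxycycline then dosed without doxycycline; series mostly up to about 56 µM; 0% = DMSO vehicle and 100% = reference activator; nearly all actives have a fitted effect of over 75% in size.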 As to conditions: NCI-H358 eGFP-delta133p53alpha fluorescence, 24 h; activation: active compounds read high. Summed up: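 NCI-H358 cells pre-induced 24 h with 10 ng/ml doxycycline for eGFP-delta133p53alpha, plated dox-free and exposed 24 h at 37C to titrated compounds. Fixed, Hoechst-stained; gated GFP peak intensity by laser scanning cytometry, normalized to DMSO (0%) and 57.5 uM 5-azacytidine (100%).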
Sequence of Cellular tumor antigen p53 (Homo sapiens) (P04637 whole entry, looked up): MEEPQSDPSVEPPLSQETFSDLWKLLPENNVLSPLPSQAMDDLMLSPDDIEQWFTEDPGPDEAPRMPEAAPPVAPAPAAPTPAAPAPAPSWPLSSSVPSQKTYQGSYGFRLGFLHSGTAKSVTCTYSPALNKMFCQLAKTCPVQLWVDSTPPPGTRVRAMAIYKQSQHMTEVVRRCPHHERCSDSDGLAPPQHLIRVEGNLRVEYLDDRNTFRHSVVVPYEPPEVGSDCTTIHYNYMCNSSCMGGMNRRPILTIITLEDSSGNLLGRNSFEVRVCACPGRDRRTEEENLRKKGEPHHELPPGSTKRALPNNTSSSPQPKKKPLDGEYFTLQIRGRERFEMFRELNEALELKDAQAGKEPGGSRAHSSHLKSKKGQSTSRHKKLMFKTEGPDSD
For orientation: Quantitative high-throughput screening tests each substance at several concentrations.

Test [2] can be described thus: BET inhibitor-based combinations targeting novel dependencies in MECOM-rearranged (r) AML: SET-2 cell line (AID 2202231).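 For viability: plate controls were DMSO treated cells for no effect and wells without cells for full effect.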 Note: nearly all actives have a fitted effect of over 35% in size. Note: potency is the fitted concentration of half-maximal effect. The settings on record: SET-2 AML cells viability, CellTiter-Glo luminescence, 48 h; viability: active compounds read low, concentration not given here. Put shortly:
(§1)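 A 48 hr incubation preceded viability reading by CellTiter-Glo, with 15 min room-temperature development. Dose series had 11 points; normalization used DMSO and empty wells; AUC was computed and mean-centered per line as Z-AUC.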
(Cellular ATP, detected with luciferase, serves as a proxy for viable cell number.)

Test [3] is described as follows: BET inhibitor-based combinations targeting novel dependencies in MECOM-rearranged (r) AML: OCI-AML3 cell line (AID 2202232). Note: nearly all actives have a fitted effect of over 35% in size. Note: potency is the fitted concentration of half-maximal effect. The settings on record: Potency: OCI-AML3 viability. Summed up:
as §1

Test [4] can be described thus: BET inhibitor-based combinations targeting novel dependencies in MECOM-rearranged (r) AML: MV-4-11 cell line (AID 2202233). Note: nearly all actives have a fitted effect of over 45% in size. Note: potency is the fitted concentration of half-maximal effect. Summed up:
(§2)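 Each compound is tested in an 11-point concentration series against 500 seeded cells/well for 48 hr. The luminescent viability signal is normalized to DMSO and blank wells, then reduced to AUC and a cell-line-centred Z-AUC.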

A short description of test [5]: BET inhibitor-based combinations targeting novel dependencies in MECOM-rearranged (r) AML: UCSD-AML1 cell line (AID 2202235). Note: nearly all actives have a fitted effect of over 40% in size. Note: potency is the fitted concentration of half-maximal effect. Put shortly:
as §2

Test [6] in a line: BET inhibitor-based combinations targeting novel dependencies in MECOM-rearranged (r) AML: AML-194 cell line (AID 2202237; note: nearly all actives have a fitted effect of over 40% in size; note: potency is the fitted concentration of half-maximal effect). Put shortly: as §1
Test [7] is described as follows: BET inhibitor-based combinations targeting novel dependencies in MECOM-rearranged (r) AML: AML-191 cell line (AID 2202236; note: potency is the fitted concentration of half-maximal effect; nearly all actives have a fitted effect of over 35% in size). Put shortly:
as §1

Test [8] is described as follows: BET inhibitor-based combinations targeting novel dependencies in MECOM-rearranged (r) AML: HNT-34 cell line (AID 2202234).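 Note: plate controls were vehicle wells for no effect and cell-free wells for full effect; nearly all actives have a fitted effect of over 35% in size.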 Put shortly: as §2

Molecules are shown by their SMILES. Inconclusive results are not listed. Values without a mark were called inactive. The source made the active and inactive calls. Calls come from the whole dose curve; as a rule, active = well fitted curve in the direction sought with a large enough effect; inconclusive = small, poorly fitted or top-dose-only effect, or another doubt; inactive = no such curve, though single readings can be large; an effect the other way counts as inactive or inconclusive.

`CN1CCCN=C1/C=C/c1cccs1`: the activation in test [1] was -2.82%. For the same compound, the viability in test [2] was 73.8%. Also, the Potency result in test [3], in test [4] and in test [6] was “inactive” throughout. Further, in test [5], the Potency was 2.95 µM (active).
Consider `CC[C@]1(O)C[C@H]2CN(CCc3c([nH]c4ccccc34)[C@@](C(=O)OC)(c3cc4c(cc3OC)N(C=O)[C@H]3[C@@](O)(C(=O)OC)[C@H](OC(C)=O)[C@]5(CC)C=CCN6CC[C@]43[C@@H]65)C2)C1`, for which the activation in test [1] was 54.7%. Further, the Potency in test [2] was 0.833 µM (active); in test [3], 0.166 µM (active); in test [4], 0.166 µM (active); in test [5], 0.235 µM (active); in test [7] it was 0.263 µM (active); in test [6], 0.296 µM (active).
On to `c1coc(CNc2ncnc3nc[nH]c23)c1`, for which the activation in test [1] is -14.3%. Also, the viability in test [2] was 107%. Besides, the Potency result in test [3], in test [4], in test [5] and in test [6] was “inactive” each time.
As for `C#C[C@]1(O)CC[C@H]2[C@@H]3CCC4=CC(=O)CC[C@@H]4[C@H]3CC[C@@]21CC`, the activation in test [1] was -5.86%. Besides, in test [2], the viability is 103%. Also, the Potency entry in test [3], in test [8] and in test [6] was “inactive” each time. The Potency in test [4] is 13.2 µM (active).
Turning to `COc1cc(OC2CCN(C)CC2)ccc1Nc1ncc2c(n1)n(C1CCCC1)c(=O)n2C`, in test [1], the activation was 2.88%. Moreover, the Potency in test [2] was 4.68 µM (active); in test [3] it was 13.2 µM (active); in test [4], 3.32 µM (active); in test [5], 14.8 µM (active); in test [7], 18.6 µM (active).
Take `O=c1cc(N2CCOCC2)oc2c(-c3cccc4c3sc3ccccc34)cccc12`: in test [1], the activation was 27.5%. Moreover, the Potency in test [2] was 9.34 µM (active); in test [3] it was 8.33 µM (active); in test [4] it was 4.17 µM (active); in test [7] it was 5.9 µM (active).
Regarding `CC(C(C)N1CC(=O)NC(=O)C1)N1CC(=O)NC(=O)C1` (configuration not stated), the activation in test [1] is 25.1%. For the same compound, in test [2], the viability is 107%. The Potency in test [3] is 5.9 µM (active); in test [4], 1.18 µM (active); in test [7], 9.34 µM (active). Moreover, the Potency entry in test [6] was “inactive”.

What is called viability is a read-out of living cells in per cent, often relative to untreated cells.

The values are drawn from PubChem BioAssay (NCATS).
